What was measured:
Assay in all cases: PBM binding z-score (relative to random genomic background probes); higher = stronger binding; sequences stand for … in GC…GCGATTGACAGCGTAGAATGAAGG
[1] = test system: RARb homodimer (NR concentration 270 nM)
Outline: (§1)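 Probes were double-stranded and carried 34-nt variable regions with direct-repeat seeds, single-nucleotide variants, half-site ablations and random human genomic background sequences, printed on custom Agilent 4×180K protein-binding microarrays. Arrays were incubated 1 h with ligand-free nuclear receptor dimers in PBS pH 7.4, 2% milk, 0.02% Triton X-100, 1 mM DTT, 0.2 mg/mL BSA and 0.4 mg/ml salmon testes DNA. Antibodies against each partner (one per run) detected binding, and scanned fluorescence was regression-normalized. Binding z-scores use the random background probes as reference.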

[2] = test system: RARg:RXRa (NR concentration 270 nM, RXRa partner concentration 90 nM)
Outline: as §1

[3] = test system: RARg homodimer (NR concentration 270 nM)
Outline: as §1

[4] = test system: RXRa DBDmut IVT, anti-RXR (DBD mutation: RXRa K156A/R161A, NR concentration 90 nM)
Outline: as §1

[5] = test system: RXRa homodimer (NR concentration 180 nM)
Outline: as §1

[6] = test system: THRa:RXRa (NR concentration 90 nM, RXRa partner concentration 90 nM)
Outline: as §1

[7] = test system: THRa homodimer (NR concentration 90 nM)
Outline: as §1

[8] = test system: VDR homodimer (NR concentration 270 nM)
Outline: as §1

| Sequence | PBM binding z-score [1] | PBM binding z-score [2] | PBM binding z-score [3] | PBM binding z-score [4] | PBM binding z-score [5] | PBM binding z-score [6] | PBM binding z-score [7] | PBM binding z-score [8] |
| --- | --- | --- | --- | --- | --- | --- | --- | --- |
| ACAGACAGGTGAGGGAAGGTAACTCAGCTGGACG | 0.595 | 0.445 | 0.526 | -0.769 | 0.426 | 2.31 | -0.12 | -0.764 |
| TGATATAGGTAAAAGGTGAAAGTCGGTGTGGTAA | 2.03 | 1.86 | 1.13 | -0.0828 | 2.92 | 1.8 | 0.423 | 0.42 |
| ATCGAATGGTCGACGAGGTGAGTATACACCGTTT | -0.00631 | 0.294 | 0.526 | -0.27 | 0.305 | 1.03 | 0.408 | -0.381 |
| TCATATAGGTAAACACGTGAAAGTCCGTAAGTTA | 0.112 | 0.245 | 0.371 | 1.31 | 0.661 | 0.0438 | 0.238 | 0.164 |
| TAGCCTAGGTCATGAGCCAGTATACCACGCGAAC | 2.5 | 4.1 | 3.99 | 0.516 | 3.37 | 2.97 | 1.01 | 0.409 |
| TCTGCTAGGTCAACGATGGTCAGCTGATCTGCTA | 3.36 | 4 | 4.88 | 0.835 | 2.52 | 2.99 | 0.473 | -0.511 |
| GCTTACGGGTCAAAGGTTTTAGCATGAATAGAAT | 2.53 | 4.83 | 4.15 | 2.2 | 6.49 | 2.76 | -0.137 | 1.41 |

Source: the supplement of paper PMC6555819
